In the supplement of paper PMC11732987, “Enantioselective OTUD7B fragment discovery through chemoproteomics screening and high-throughput optimisation” (Communications Chemistry, 2025):

Legend:
Assay in all cases: log2 ratio of Biotin-Ahx-Ub-VS probe labelling (fragment/DMSO); higher = less target engagement (more negative = stronger competition), active = hit call of the paper (q ≤ 0.05, log2 ratio ≤ -1)
Settings in all cases: compound concentration: 200 uM; treatment time: 3 h
[1] = target: USP34 (UniProt Q70CQ2)
Outline: (§1)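 Using Biotin-Ahx-Ub-VS at 0.5 µM final for 1 h, DUBs were labelled in HEK293T lysate (495 µg per sample) that had first been treated in triplicate with fragment at 200 µM or vehicle for 3 h. NeutrAvidin enrichment, LysC and trypsin digestion and diaPASEF LC-MS/MS followed. Spectronaut label-free quantities were global-median-normalised. Values are average log2 fragment/vehicle ratios by unpaired t-test, using proteins with ≥2 unique peptides.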

[2] = target: T1, USP36 (UniProt Q9P275)
T1 sequence (whole entry): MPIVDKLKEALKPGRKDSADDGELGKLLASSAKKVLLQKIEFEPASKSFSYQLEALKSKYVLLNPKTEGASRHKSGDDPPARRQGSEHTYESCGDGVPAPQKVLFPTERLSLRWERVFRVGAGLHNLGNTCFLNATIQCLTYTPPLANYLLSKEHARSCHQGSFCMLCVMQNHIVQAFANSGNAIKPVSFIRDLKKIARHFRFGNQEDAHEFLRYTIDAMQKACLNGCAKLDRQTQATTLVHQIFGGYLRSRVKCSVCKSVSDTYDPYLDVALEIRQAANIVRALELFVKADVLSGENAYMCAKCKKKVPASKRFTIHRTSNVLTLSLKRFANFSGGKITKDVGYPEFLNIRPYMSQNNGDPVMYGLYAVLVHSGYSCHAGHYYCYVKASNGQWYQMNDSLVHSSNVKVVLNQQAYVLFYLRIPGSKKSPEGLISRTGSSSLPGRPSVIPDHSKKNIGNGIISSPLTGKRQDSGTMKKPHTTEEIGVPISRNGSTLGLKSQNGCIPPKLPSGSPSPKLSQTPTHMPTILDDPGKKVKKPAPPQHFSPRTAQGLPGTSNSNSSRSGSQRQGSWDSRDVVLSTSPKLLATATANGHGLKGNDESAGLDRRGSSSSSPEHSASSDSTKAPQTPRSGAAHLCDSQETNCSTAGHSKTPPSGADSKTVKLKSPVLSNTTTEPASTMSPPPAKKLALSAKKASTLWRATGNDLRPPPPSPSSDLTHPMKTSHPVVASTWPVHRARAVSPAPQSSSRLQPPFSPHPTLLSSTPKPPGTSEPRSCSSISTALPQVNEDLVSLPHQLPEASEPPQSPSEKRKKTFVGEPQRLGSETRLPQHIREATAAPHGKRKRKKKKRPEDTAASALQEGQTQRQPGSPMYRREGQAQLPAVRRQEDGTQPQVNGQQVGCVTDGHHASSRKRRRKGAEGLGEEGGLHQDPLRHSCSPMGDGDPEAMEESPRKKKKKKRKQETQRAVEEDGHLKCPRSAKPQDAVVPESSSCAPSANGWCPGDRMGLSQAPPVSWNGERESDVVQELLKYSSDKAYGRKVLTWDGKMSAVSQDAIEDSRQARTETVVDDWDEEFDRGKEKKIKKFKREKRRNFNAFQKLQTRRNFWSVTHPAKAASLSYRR
Outline: as §1

[3] = target: T2, USP38 (UniProt Q8NB14)
T2 sequence (whole entry): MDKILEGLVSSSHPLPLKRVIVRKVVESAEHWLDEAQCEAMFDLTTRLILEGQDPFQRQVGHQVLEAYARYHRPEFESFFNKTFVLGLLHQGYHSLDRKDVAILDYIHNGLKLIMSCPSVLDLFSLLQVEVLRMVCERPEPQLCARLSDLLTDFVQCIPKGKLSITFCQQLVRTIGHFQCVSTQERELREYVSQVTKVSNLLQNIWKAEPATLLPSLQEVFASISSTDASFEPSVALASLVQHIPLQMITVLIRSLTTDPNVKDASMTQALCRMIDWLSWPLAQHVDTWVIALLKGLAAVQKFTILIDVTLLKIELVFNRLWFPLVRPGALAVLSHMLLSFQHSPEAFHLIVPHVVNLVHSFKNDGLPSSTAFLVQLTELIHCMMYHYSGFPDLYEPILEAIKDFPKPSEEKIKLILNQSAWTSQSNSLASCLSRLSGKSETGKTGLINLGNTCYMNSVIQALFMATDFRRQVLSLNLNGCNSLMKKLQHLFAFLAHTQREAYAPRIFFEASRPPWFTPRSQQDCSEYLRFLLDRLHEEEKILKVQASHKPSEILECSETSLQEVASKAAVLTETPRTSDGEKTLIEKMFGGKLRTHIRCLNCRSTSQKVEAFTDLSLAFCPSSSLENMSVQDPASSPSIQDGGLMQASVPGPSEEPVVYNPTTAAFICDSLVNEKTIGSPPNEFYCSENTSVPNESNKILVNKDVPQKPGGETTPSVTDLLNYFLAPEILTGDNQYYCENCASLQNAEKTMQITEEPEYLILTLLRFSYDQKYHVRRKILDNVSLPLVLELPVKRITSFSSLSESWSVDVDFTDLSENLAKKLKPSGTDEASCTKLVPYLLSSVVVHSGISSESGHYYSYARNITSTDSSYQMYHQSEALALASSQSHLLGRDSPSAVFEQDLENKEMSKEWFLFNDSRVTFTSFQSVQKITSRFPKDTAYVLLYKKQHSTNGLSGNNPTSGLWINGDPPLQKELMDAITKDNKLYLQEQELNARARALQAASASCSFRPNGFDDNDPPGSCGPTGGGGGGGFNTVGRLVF
Outline: as §1

[4] = target: T3, USP39 (UniProt Q53GS9)
T3 sequence (whole entry): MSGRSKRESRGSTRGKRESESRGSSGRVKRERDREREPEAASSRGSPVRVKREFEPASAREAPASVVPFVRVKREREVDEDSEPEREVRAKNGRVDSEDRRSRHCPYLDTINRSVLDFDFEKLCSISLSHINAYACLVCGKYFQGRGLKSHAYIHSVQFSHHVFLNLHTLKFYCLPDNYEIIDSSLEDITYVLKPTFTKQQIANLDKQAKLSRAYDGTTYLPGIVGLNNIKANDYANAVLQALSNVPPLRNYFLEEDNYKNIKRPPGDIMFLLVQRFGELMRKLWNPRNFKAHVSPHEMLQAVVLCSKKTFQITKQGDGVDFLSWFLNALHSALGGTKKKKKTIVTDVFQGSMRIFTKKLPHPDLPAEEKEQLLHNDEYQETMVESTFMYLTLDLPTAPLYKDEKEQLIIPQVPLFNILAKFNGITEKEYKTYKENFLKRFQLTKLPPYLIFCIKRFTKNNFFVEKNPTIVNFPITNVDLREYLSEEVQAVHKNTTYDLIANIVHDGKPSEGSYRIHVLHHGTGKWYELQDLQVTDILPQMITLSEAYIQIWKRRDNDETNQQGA
Outline: as §1

[5] = target: T4, USP4 (UniProt Q13107)
T4 sequence (whole entry): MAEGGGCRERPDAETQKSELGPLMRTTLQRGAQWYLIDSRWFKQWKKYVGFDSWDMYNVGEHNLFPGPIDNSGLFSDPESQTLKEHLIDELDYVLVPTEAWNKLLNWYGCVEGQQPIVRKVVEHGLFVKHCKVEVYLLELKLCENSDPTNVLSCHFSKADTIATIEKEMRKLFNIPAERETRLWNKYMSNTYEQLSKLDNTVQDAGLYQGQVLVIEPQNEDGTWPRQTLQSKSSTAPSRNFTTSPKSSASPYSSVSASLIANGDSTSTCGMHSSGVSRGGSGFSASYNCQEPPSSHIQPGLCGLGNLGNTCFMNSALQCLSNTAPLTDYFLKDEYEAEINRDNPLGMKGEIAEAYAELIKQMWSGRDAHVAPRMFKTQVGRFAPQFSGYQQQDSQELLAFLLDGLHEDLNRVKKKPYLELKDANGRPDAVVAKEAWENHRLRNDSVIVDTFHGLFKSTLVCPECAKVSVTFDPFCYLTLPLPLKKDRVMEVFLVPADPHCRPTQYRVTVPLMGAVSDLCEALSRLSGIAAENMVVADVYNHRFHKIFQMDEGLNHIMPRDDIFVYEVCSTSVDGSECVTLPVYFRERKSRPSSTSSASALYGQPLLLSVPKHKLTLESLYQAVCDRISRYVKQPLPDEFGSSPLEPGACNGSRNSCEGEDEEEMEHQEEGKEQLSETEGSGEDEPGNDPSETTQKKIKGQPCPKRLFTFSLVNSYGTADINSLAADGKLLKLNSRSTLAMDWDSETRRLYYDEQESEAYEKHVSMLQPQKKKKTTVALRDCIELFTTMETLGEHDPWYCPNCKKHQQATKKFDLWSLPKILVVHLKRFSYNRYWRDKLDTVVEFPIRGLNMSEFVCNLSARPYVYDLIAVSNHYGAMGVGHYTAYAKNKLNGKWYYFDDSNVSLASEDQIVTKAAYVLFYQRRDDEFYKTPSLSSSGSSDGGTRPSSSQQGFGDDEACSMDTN
Outline: as §1

Measured: log2 ratio of Biotin-Ahx-Ub-VS probe labelling

Sequence of USP34 (Q70CQ2 whole entry, the tested form may be a part): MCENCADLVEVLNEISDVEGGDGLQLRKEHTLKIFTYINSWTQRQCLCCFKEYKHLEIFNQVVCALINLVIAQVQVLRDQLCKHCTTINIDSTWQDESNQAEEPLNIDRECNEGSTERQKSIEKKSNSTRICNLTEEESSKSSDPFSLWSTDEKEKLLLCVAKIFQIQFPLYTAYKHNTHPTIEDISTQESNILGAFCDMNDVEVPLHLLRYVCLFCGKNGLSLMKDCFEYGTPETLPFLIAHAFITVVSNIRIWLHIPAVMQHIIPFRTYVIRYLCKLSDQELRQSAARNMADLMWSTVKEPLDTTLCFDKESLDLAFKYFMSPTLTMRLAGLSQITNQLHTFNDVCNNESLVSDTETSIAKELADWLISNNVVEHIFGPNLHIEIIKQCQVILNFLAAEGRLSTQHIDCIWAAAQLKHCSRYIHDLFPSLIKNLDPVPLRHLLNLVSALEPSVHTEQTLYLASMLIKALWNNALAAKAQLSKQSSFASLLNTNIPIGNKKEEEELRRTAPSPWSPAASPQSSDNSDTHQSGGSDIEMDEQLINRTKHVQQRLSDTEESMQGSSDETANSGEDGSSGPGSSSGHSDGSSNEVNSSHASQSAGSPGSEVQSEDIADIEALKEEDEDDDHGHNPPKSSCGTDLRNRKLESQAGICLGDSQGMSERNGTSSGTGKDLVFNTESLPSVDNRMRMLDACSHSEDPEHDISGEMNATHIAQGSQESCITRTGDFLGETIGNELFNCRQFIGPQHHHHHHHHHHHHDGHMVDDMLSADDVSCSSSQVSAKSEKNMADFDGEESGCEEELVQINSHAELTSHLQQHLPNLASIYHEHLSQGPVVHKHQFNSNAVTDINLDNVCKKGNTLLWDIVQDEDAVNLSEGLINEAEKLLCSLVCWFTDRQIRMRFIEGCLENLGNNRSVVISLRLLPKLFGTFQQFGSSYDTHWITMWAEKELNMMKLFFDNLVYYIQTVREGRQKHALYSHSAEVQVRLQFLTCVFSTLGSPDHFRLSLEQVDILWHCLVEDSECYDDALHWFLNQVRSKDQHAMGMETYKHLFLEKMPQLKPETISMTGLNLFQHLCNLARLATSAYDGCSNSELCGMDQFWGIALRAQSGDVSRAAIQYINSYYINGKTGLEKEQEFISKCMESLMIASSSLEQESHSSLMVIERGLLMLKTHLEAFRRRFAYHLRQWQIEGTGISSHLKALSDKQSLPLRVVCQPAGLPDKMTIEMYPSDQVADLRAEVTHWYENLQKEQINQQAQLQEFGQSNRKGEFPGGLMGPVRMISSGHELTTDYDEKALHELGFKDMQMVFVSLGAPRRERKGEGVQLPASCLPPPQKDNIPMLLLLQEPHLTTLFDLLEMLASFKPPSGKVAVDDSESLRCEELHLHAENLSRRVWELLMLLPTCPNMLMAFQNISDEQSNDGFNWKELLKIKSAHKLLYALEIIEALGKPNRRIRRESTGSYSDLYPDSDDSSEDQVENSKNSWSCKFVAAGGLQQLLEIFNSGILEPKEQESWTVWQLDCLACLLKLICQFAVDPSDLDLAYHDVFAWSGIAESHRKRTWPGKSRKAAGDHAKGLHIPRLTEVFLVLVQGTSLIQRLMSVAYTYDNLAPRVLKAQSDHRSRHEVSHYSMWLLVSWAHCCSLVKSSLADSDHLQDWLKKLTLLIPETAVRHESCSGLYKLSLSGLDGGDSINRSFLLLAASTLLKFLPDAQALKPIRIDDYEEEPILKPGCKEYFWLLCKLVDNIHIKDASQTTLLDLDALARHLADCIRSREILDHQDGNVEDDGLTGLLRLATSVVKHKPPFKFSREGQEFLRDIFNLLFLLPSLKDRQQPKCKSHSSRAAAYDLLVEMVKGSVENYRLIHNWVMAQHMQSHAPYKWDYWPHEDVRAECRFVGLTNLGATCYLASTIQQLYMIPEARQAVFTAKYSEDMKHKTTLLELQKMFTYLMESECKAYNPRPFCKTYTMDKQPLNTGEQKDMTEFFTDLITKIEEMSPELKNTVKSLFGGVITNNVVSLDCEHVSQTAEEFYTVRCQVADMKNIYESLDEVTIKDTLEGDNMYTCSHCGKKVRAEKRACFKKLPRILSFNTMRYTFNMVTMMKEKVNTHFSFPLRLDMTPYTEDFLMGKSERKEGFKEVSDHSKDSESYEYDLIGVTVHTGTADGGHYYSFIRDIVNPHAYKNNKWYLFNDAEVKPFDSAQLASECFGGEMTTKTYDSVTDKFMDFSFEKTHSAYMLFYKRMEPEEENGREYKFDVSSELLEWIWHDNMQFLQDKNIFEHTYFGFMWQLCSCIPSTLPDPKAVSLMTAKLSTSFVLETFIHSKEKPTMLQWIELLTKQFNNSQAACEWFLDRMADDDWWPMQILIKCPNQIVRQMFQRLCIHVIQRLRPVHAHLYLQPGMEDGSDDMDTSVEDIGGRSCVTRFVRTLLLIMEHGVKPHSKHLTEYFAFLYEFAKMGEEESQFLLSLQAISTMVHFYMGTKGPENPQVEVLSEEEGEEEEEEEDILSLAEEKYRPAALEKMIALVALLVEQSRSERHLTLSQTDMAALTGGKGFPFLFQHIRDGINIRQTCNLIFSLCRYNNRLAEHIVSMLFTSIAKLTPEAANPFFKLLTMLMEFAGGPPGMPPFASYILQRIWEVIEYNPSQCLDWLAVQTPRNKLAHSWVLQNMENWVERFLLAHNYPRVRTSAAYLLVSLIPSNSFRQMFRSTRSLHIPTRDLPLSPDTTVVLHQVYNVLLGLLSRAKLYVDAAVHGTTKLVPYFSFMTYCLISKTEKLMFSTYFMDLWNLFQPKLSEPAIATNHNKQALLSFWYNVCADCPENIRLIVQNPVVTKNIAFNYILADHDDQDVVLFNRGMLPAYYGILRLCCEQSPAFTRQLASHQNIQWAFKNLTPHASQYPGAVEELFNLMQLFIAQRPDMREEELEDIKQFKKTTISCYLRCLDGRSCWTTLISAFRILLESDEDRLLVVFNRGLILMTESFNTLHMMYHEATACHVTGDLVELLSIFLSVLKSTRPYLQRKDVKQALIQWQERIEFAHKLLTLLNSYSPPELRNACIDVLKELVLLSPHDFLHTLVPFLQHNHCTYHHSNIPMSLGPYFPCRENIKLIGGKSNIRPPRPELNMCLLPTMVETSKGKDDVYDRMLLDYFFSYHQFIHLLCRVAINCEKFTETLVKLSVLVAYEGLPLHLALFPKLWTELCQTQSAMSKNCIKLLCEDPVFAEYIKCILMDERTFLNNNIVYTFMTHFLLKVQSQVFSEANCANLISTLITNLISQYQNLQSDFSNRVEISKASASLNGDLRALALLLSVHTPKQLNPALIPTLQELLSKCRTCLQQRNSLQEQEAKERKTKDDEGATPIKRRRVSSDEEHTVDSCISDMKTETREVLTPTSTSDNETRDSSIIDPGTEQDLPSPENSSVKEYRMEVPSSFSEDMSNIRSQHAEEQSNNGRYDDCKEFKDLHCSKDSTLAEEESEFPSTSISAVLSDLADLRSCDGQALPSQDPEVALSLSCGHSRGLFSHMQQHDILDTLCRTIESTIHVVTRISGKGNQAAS

O=C(CCl)NCc1ccc(N2CCOCC2)nc1
inactive: [1] -0.0991 | [2] -0.161 | [3] -0.0678 | [4] -0.00187 | [5] 0.0133
